PubChem BioAssay (EPA / NIEHS)
Results filed as inconclusive are left out. Some structures have more than one record in an assay (separate samples or runs), and their calls can disagree. Calls of active or inactive are those of the source. Rule for the calls, unless noted: active = hit-call score of the fitted dose curve at least 0.9, where 1 is the maximum; inactive = score below 0.9.

What was measured:
[1] = BSK_BT_Bcell_Proliferation: Viability Assessment in the BioMAP Diversity Plus: BT Assay for B cell Proliferation (AID 2284227); settings: primary human B cells with PBMC
Procedure, shortened: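 Using a human primary B cell–PBMC co-culture, the assay measures total protein by sulforhodamine B absorbance as a gauge of proliferation after 72 h. Analysis followed the positive fitting direction with DMSO as baseline.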

[2] = read-out: Interleukin 6 (IL6), IL6 (gene 3569); assay: BSK_BT_xIL6: BioMAP Diversity Plus: BT Assay for Interleukin 6 (IL6) Biomarker Activity (AID 2284228); settings: primary human B cells with PBMC
Procedure, shortened: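 Human B cell/PBMC co-culture; secreted IL-6 quantified by Luminex xMAP 24 h after chemical dosing, fitted relative to DMSO. Parallel PBMC viability by Alamar Blue after 1 h pretreatment, 20 ng/mL SEB and TSST-1, 90 h incubation.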

[3] = read-out: Interleukin 17A (IL17A), IL17A (gene 3605); assay: BSK_BT_xIL17A: BioMAP Diversity Plus: BT Assay for Interleukin 17A (IL17A) Biomarker Activity (AID 2284229); settings: primary human B cells with PBMC
Procedure, shortened: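 Co-culture of human B cells and PBMC, dosed for 24 h in 96-well format. Secreted IL-17A measured with Luminex xMAP; gain-direction fitting against DMSO as baseline.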

[4] = read-out: Tumor necrosis factor (Homo sapiens) (UniProt P01375); assay: BSK_BT_xTNFa: BioMAP Diversity Plus: BT Assay for Tumor necrosis factor alpha (TNF-alpha) Biomarker Activity (AID 2284230); settings: primary human B cells with PBMC
Procedure, shortened: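 Endpoint derived in the positive direction versus DMSO vehicle. Cells: B cells together with PBMC, exposed 24 h before TNF-alpha in the medium was read on the Luminex xMAP platform.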

[5] = read-out: Vascular cell adhesion molecule 1 (VCAM1), VCAM1 (gene 7412); assay: BSK_MyoF_VCAM1: BioMAP Diversity Plus: MyoF Assay for Vascular cell adhesion molecule 1 (VCAM1) Biomarker Activity (AID 2284231); settings: primary human lung fibroblasts
Procedure, shortened: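 Primary human lung fibroblasts (BioMAP MyoF system) dosed with chemical, VCAM-1 measured by ELISA 24 hours later. Fitted in the positive direction against DMSO; parallel SRB staining assessed cytotoxicity.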

[6] = read-out: Collagen I, COL1A1 (gene 1277); assay: BSK_MyoF_CollagenI: BioMAP Diversity Plus: MyoF Assay for Collagen I Biomarker Activity (AID 2284238); settings: primary human lung fibroblasts
Procedure, shortened: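 Primary human lung fibroblasts (MyoF system) treated 24 h; Collagen I quantified by ELISA and fitted in positive direction against DMSO. Parallel SRB total-protein staining assessed overt cytotoxicity.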

[7] = read-out: Collagen III, COL3A1 (gene 1281); assay: BSK_MyoF_CollagenIII: BioMAP Diversity Plus: MyoF Assay for Collagen III Biomarker Activity (AID 2284239); settings: primary human lung fibroblasts
Procedure, shortened: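 Primary human lung fibroblasts (BioMAP MyoF system) exposed 24 h. Collagen III measured by ELISA; positive-direction fit relative to DMSO.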

[8] = read-out: Interleukin 17F (IL17F), IL17F (gene 112744); assay: BSK_BT_xIL17F: BioMAP Diversity Plus: BT Assay for Interleukin 17F (IL17F) Biomarker Activity (AID 2284243); settings: primary human B cells with PBMC
Procedure, shortened: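 Human PBMC co-cultured with B cells, compound exposure 24 h; secreted IL-17F quantified by Luminex xMAP, referenced to DMSO control. PBMC viability measured in parallel by Alamar Blue reduction.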

[9] = read-out: Actin alpha 1 (ACTA1), ACTA1 (gene 58); assay: BSK_MyoF_ACTA1: BioMAP Diversity Plus: MyoF Assay for Actin alpha 1 (ACTA1) Biomarker Activity (AID 2284244); settings: primary human lung fibroblasts
Procedure, shortened: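 MyoF fibroblast system (human lung); a-SMA quantified via ELISA at 24 h; DMSO-normalised, gain-of-signal endpoint.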

[10] = read-out: Interleukin 2 (IL2), IL2 (gene 3558); assay: BSK_BT_xIL2: BioMAP Diversity Plus: BT Assay for Interleukin 2 (IL2) Biomarker Activity (AID 2284245); settings: primary human B cells with PBMC
Procedure, shortened: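 Co-cultures of primary human B cells and PBMC are treated with chemical and sampled at 24 h. IL-2 secretion is quantified by Luminex xMAP, with DMSO-treated wells as baseline.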

[11] = read-out: Basic fibroblast growth factor (bFGF), FGF2 (gene 2247); assay: BSK_MyoF_bFGF: BioMAP Diversity Plus: MyoF Assay for Basic fibroblast growth factor (bFGF) Biomarker Activity (AID 2284246); settings: primary human lung fibroblasts
Procedure, shortened: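 Fibroblasts from human lung, 24 h dosing. bFGF by ELISA; gain of signal over DMSO.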

[12] = read-out: Collagen IV, COL4A1 (gene 1282); assay: BSK_MyoF_CollagenIV: BioMAP Diversity Plus: MyoF Assay for Collagen IV Biomarker Activity (AID 2284247); settings: primary human lung fibroblasts
Procedure, shortened: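 Lung fibroblasts (human primary) treated with chemicals were assayed after 24 h for Collagen IV using an ELISA, with DMSO serving as negative control and baseline for a positive-direction fit.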

[13] = read-out: Monokine induced gamma interferon (MIG), CXCL9 (gene 4283); assay: BSK_KF3CT_MIG: BioMAP Diversity Plus: KF3CT Assay for Monokine induced gamma interferon (MIG) Biomarker Activity (AID 2284248); settings: primary human keratinocytes with fibroblasts
Procedure, shortened: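 Human keratinocyte–foreskin fibroblast co-culture; MIG measured by ELISA 24 h after chemical dosing, fitted upward versus DMSO. Cytotoxicity was assessed in parallel cultures by SRB total-protein staining read at 560 nm.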

[14] = read-out: Vascular cell adhesion molecule 1 (VCAM1), VCAM1 (gene 7412); assay: BSK_BF4T_VCAM1: BioMAP Diversity Plus: BF4T Assay for Vascular cell adhesion molecule 1 (VCAM1) Biomarker Activity (AID 2284249); settings: primary human bronchial epithelial cells with fibroblasts
Procedure, shortened: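 Cell-surface VCAM-1 quantified by ELISA after 24 h chemical exposure of human bronchial epithelial/dermal fibroblast co-cultures, with SRB staining in parallel wells for cytotoxicity; DMSO baseline, positive-direction fitting.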

[15] = read-out: Collagen I, COL1A1 (gene 1277); assay: BSK_hDFCGF_CollagenI: BioMAP Diversity Plus: hDFCGF Assay for Collagen I Biomarker Activity (AID 2284250); settings: primary human foreskin fibroblasts
Procedure, shortened: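 Readout: Collagen I by ELISA after 24 h compound treatment of primary human foreskin fibroblasts. Endpoint analysed for increases relative to DMSO; total protein by SRB in parallel wells flagged cytotoxicity.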

[16] = read-out: Plasminogen activator inhibitor-1 (PAI1), SERPINE1 (gene 5054); assay: BSK_KF3CT_PAI1: BioMAP Diversity Plus: KF3CT Assay for Plasminogen activator inhibitor-1 (PAI1) Biomarker Activity (AID 2284252); settings: primary human keratinocytes with fibroblasts
Procedure, shortened: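 In this co-culture of primary human keratinocytes and foreskin fibroblasts, PAI-1 was measured by ELISA at 24 h and fitted upward from DMSO.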

[17] = read-out: Monocyte Chemoattractant Protein-1 (MCP1), CCL2 (gene 6347); assay: BSK_IMphg_MCP1: BioMAP Diversity Plus: IMphg Assay for Monocyte Chemoattractant Protein-1 (MCP1) Biomarker Activity (AID 2284253); settings: primary human endothelial cells with macrophages
Procedure, shortened: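 ELISA readout of MCP-1 at 24 hours in IMphg co-cultures of venular endothelial cells and macrophages, normalised to DMSO; parallel cultures stained with sulforhodamine B for overt cytotoxicity.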

[18] = CCTE_Mundy_HCI_hNP1_Casp3_7: CCTE's Caspase-Glo 3/7 Assay in human neuroprogenitor cells for Apoptosis, Mundy Lab (AID 2284240)
Procedure, shortened: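 Luminescent caspase-3/7 readout, 26.5 h post-dose, in human neural progenitor cells from WA09 embryonic stem cells. Cells grew 40–44 h at 37 °C, 5% CO2 before chemical addition. Activity analysed as signal increase over DMSO baseline.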

[19] = CCTE_Mundy_HCI_hNP1_CellTiter: CCTE's Cell Titer-Glo 2 Assay in human neuroprogenitor cells for Viability, Mundy Lab (AID 2284241; active = hit-call score of the fitted dose curve at least 0.9, where 1 is the maximum)
Procedure, shortened: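 Viability read as luminescent ATP content (CellTiter-Glo, 30 min room temperature) twenty-four hours after dosing, relative to DMSO. Cells: WA09-derived hNP1 neuroprogenitors on poly-L-ornithine/laminin, plated 40 to 44 hours before chemical.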

[20] = read-out: Interferon-inducible T-cell alpha chemoattractant (ITAC), CXCL11 (gene 6373); assay: BSK_hDFCGF_ITAC: BioMAP Diversity Plus: hDFCGF Assay for Interferon-inducible T-cell alpha chemoattractant (ITAC) Biomarker Activity (AID 2284251); settings: primary human foreskin fibroblasts
Procedure, shortened: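 Measured by ELISA, the chemokine level serves as the endpoint in human skin fibroblast primary cultures 24 h after compound addition. Increases relative to DMSO-treated wells define activity.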

Measured: AC50

Chain of Tumor necrosis factor (Homo sapiens) (P01375 whole entry, looked up): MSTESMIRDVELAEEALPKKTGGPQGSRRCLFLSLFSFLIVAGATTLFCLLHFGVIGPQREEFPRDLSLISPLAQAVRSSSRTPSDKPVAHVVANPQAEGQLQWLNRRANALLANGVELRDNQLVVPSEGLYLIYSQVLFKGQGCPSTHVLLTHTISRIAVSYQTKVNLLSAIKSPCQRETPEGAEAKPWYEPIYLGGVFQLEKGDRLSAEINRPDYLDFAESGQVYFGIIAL

C=C(C)C(=O)OCC(F)(F)C(F)(F)C(F)(F)C(F)F
inactive: [1] | [2] | [3] | [4] | [5] | [6] | [7] | [8] | [9] | [10] | [11] | [12] | [13] | [14] | [15] | [16] | [17]
active: [8] 22.9 µM | [9] 14.4 µM

OCCCCC(F)(F)C(F)(F)C(F)(F)C(F)(F)F
inactive: [1] | [2] | [3] | [4] | [5] | [6] | [18] | [19] | [8] | [9] | [10] | [11] | [12] | [13] | [14] | [15] | [16] | [17]
active: [8] 21.7 µM

COC(F)(C(F)F)C(F)(F)F (stereo not drawn)
active: [9] 0.556 µM
inactive: [1] | [2] | [3] | [4] | [5] | [6] | [8] | [9] | [10] | [11] | [12] | [13] | [14] | [15] | [20] | [16] | [17]

CC(C)(C)c1cc(CCC(=O)NCCCCCCNC(=O)CCc2cc(C(C)(C)C)c(O)c(C(C)(C)C)c2)cc(C(C)(C)C)c1O
inactive: [1] | [2] | [3] | [4] | [5] | [6] | [9] | [11] | [12]
active: [8] 5.33 µM | [10] 1.36 µM

O=C(O)CCC(F)(F)C(F)(F)C(F)(F)C(F)(F)C(F)(F)C(F)(F)C(F)(F)F
inactive: [1] | [2] | [3] | [4] | [5] | [6] | [7] | [18] | [19] | [8] | [9] | [10] | [11] | [12] | [13] | [14] | [15] | [16] | [17]
active: [10] 2.38 µM

O=C(c1ccccc1)c1ccc(O)cc1O
inactive: [1] | [2] | [3] | [4] | [5] | [6] | [8] | [9] | [10] | [11] | [12]
